The text below walks through data of PubChem BioAssay (EPA / NIEHS).

Results filed as inconclusive are left out. Some structures have more than one record in an assay (separate samples or runs), and their calls can disagree. Calls of active or inactive are those of the source. How the source made its calls: active means hit-call score of the fitted dose curve at least 0.9, where 1 is the maximum; inconclusive means response in the unintended direction; inactive means score below 0.9.

A word on the AC50: it is the midpoint of the concentration-response curve, whichever way the signal moves.

The nature of test [1]: ArunA_NOG_BranchPointsPerNeurite: ArunA Biomedical's Neurite Outgrowth (NOG) Assay for Branch Points Per Neurite (AID 2283759). An outline of the steps: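 Automated image analysis traced neurites (processes >10 um) from valid cell bodies after Hoechst and βIII-tubulin staining. hNN cells from H9 embryonic stem cells, 48 h exposure. Fitted bidirectionally against DMSO.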
In test [2] the test system is chicken Androgen Receptor (AR), gene 422165. Description: ATG_chAR_XSP1: Attagene TRANS-FACTORIAL Multi-Species (XSP1) HepG2 Assay for chicken Androgen Receptor (AR) (AID 2283768). A digest of the protocol:
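HepG2 cells transiently transfected with multiplexed GAL4-UAS reporter units expressing chimeric chicken AR-Gal4; 3 nM 6-alpha-fluorotestosterone for partial AR stimulation; 24 h after dosing, reporter mRNA by RT-PCR and capillary electrophoresis, gain-of-signal versus DMSO.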

Test [3] addresses Estrogen receptor (Homo sapiens) (UniProt P03372). Description: ATG_hERa_XSP1: Attagene TRANS-FACTORIAL Multi-Species (XSP1) HepG2 Assay for human Estrogen Receptor (ESR1) (AID 2283780). A digest of the protocol:
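HepG2 cells transiently transfected with GAL4-UAS reporter units and chimeric NR-Gal4 constructs; 24 h after dosing, reporter mRNA quantified by RT-PCR and capillary electrophoresis. Medium contained 3 nM 6-alpha-fluorotestosterone; activity fitted as gain-of-signal versus DMSO.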

Test [4] has as its system turtle Androgen Receptor (AR), gene 101947425. Description: ATG_trAR_XSP1: Attagene TRANS-FACTORIAL Multi-Species (XSP1) HepG2 Assay for turtle Androgen Receptor (AR) (AID 2283786). An outline of the steps: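 HepG2 cells transiently transfected with a turtle AR–GAL4 chimera and GAL4-UAS reporter, co-treated with 3 nM 6-alpha-fluorotestosterone for partial stimulation. Reporter mRNA is quantified at 24 h by RT-PCR and capillary electrophoresis, gain-of-signal versus DMSO.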

Test [5] concerns the target Estrogen receptor beta (Homo sapiens) (UniProt Q92731). Description: ATG_hERb_XSP1: Attagene TRANS-FACTORIAL Multi-Species (XSP1) HepG2 Assay for human Estrogen Receptor (ESR2) (AID 2283788). An outline of the steps: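 Read-out: reporter mRNA induction by RT-PCR, HpaI digestion and capillary electrophoresis fluorescence, fitted in positive direction relative to DMSO baseline. Human liver HepG2 cells expressing ERβ-Gal4 fusion, dosed 24 h, medium containing 3 nM 6-alpha-fluorotestosterone.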

Test [6] has as its system frog Androgen Receptor (AR), gene 399456. In words: ATG_frAR_XSP1: Attagene TRANS-FACTORIAL Multi-Species (XSP1) HepG2 Assay for frog Androgen Receptor (AR) (AID 2283770).
The subject of test [7] is zebrafish Androgen Receptor (AR), gene 100005148. In words: ATG_zfAR_XSP1: Attagene TRANS-FACTORIAL Multi-Species (XSP1) HepG2 Assay for zebrafish Androgen Receptor (AR) (AID 2283771). A digest of the protocol:
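HepG2 cells were transiently transfected with a zebrafish AR-GAL4 reporter system and partially stimulated with 3 nM 6-alpha-fluorotestosterone. Reporter mRNA was measured after 24 h dosing by RT-PCR with capillary electrophoresis, and gain-of-signal was fitted relative to DMSO.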

The nature of test [8]: ACEA_AR_agonist_AUC_viability: ACEA Biosciences xCELLigence Real-Time Cell Analysis on Androgen Receptor Agonism for Viability (AID 2283775).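 On AC50: viability read 80 hours after compound addition.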 An outline of the steps:
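Read-out is area under the impedance curve at 80 h post-dose in 22Rv1 cells, with DMSO as baseline and signal loss taken as reduced viability. Compounds ran in duplicate from 100 uM final.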

The nature of test [9]: ACEA_AR_antagonist_AUC_viability: ACEA Biosciences xCELLigence Real-Time Cell Analysis on Androgen Receptor Antagonism for Viability (AID 2283776).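 Further: area under impedance growth curve at 80 h after dosing as viability; hits lower the growth signal relative to DMSO meaning cytotoxicity.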 A digest of the protocol:
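22Rv1 human prostate cancer cells were seeded on electrode plates, monitored overnight, then exposed to eight 1:4 dilutions from 100 uM final. Impedance-based growth kinetics at 80 h gave an AUC viability endpoint normalized to DMSO.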

Test [10] is described as follows: ACEA_ER_AUC_viability: ACEA Biosciences xCELLigence Real-Time Cell Analysis on Estrogen Receptor Agonism for Viability (AID 2283782).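 Further: continuous compound exposure with impedance area under curve over 80 h; hit means loss of impedance signal meaning reduced cell growth or viability.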 A digest of the protocol: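 T-47D human breast cells in phenol red-free RPMI1640 with 10% charcoal-stripped FBS were dosed with an 8-point 1:4 dilution series from 100 uM top final concentration, in duplicate. Impedance-based growth was followed for 80 h; AUC analysed versus DMSO.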

Test [11] has as its target AR (gene 367) (UniProt P10275). Description: ACEA_AR_antagonist_80hr: ACEA Biosciences xCELLigence Real-Time Cell Analysis on Androgen Receptor Antagonism for Proliferation (AID 2283787).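 Further: hits lower the impedance growth signal relative to DMSO.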 A digest of the protocol: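 Impedance readout (RT-CES), 80 h post-dose; loss-of-signal vs DMSO baseline. 22Rv1 cells in assay medium. Compounds: 8-pt 1:4 series, max 100 uM final, up to 0.5% DMSO; n = 2.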

The target of test [12] is AR (gene 367) (UniProt P10275). In words: ACEA_AR_agonist_80hr: ACEA Biosciences xCELLigence Real-Time Cell Analysis on Androgen Receptor Agonism for Proliferation (AID 2283783).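 Further: hits increase impedance growth signal above DMSO baseline.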 A digest of the protocol:
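22Rv1 human prostate cancer cells were seeded after preconditioning in assay medium and monitored overnight, then dosed in an eight-point 1:4 dilution series from 100 uM (≤0.5% DMSO). Impedance-based growth was read at 80 h, gain-of-signal versus DMSO.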

Sequence of AR (gene 367) (P10275 whole entry, looked up): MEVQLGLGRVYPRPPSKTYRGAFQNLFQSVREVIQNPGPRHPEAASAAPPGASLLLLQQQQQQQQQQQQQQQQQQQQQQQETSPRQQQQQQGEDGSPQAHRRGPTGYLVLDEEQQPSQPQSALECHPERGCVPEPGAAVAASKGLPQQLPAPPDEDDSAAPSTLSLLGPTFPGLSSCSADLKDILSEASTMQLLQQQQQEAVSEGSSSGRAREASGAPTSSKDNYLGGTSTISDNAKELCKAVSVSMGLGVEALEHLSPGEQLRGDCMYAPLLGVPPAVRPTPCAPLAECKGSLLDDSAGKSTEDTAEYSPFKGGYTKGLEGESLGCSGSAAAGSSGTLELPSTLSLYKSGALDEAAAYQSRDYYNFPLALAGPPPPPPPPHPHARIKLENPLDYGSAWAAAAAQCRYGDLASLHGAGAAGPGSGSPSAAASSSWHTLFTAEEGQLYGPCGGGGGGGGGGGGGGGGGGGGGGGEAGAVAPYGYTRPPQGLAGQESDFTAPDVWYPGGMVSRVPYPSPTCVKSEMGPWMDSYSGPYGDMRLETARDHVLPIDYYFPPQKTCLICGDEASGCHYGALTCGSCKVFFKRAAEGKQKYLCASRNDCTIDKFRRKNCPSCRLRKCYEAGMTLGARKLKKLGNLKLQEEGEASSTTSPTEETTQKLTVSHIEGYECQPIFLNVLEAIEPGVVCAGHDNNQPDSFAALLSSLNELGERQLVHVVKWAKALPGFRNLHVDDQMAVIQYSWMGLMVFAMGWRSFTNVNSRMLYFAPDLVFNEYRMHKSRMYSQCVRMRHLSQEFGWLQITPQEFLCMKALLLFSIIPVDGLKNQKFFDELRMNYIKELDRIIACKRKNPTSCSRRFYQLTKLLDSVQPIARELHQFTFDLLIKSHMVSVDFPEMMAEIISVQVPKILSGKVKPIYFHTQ
Sequence of Estrogen receptor beta (Homo sapiens) (Q92731 whole entry, looked up, the tested form may be a part): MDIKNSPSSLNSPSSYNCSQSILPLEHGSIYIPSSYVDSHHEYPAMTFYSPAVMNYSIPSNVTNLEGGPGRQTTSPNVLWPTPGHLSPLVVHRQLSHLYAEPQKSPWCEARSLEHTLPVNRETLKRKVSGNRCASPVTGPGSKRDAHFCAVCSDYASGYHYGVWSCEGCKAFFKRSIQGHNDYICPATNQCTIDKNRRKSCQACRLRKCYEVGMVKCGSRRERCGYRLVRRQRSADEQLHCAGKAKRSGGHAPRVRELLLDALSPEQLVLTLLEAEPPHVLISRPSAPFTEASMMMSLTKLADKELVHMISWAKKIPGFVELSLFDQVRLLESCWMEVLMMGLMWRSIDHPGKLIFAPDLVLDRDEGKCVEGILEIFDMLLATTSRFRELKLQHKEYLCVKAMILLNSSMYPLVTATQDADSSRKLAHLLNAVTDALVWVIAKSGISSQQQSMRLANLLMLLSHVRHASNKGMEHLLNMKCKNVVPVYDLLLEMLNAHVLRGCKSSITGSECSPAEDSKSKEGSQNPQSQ
Sequence of Estrogen receptor (Homo sapiens) (P03372 whole entry, looked up, the tested form may be a part): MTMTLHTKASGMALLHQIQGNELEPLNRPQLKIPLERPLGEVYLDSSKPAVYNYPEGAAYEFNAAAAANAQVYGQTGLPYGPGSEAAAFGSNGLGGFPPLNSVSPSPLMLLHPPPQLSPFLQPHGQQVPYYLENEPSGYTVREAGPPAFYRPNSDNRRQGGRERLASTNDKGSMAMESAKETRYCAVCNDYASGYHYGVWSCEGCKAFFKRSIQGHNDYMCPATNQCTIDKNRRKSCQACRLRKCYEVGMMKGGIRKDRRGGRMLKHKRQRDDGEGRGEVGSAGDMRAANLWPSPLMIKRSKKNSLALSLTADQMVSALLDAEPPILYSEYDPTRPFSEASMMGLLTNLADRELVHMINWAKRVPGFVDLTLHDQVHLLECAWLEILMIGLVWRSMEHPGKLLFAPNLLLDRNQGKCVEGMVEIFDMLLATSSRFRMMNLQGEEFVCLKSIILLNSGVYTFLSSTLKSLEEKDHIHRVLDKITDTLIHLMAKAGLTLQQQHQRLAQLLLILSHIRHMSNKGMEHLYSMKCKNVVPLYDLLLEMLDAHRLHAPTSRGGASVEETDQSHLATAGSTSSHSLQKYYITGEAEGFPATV

Turning to `CCCCCCCCOC(=O)c1cc(O)c(O)c(O)c1`, the outcome in [1] was inactive.

For `O=C(Nc1ccc(Cl)cc1)Nc1ccc(Cl)c(Cl)c1`, the outcome in [1] was inactive.

With `Cc1c2ccccc2c(C)c2c1ccc1ccccc12`, the AC50 was 8.7 µM (active) in [2] and 3.92 µM (active) in test [3]. Besides, the molecule was called inactive in [4] and in [5].

As for `CC(C)(c1cc(Br)c(O)c(Br)c1)c1cc(Br)c(O)c(Br)c1`, the molecule was called inactive in [2], in test [6], in test [7], in test [4] and in [5].

Take `Cc1ncc(CO)c(CO)c1O`: the molecule was classed as inactive in test [8], in [9] and in test [10].

As to `CCCCCCCCOc1ccc(C(=O)c2ccccc2)c(O)c1`, the results for the AC50 in [8] and in test [9] were 68.2 µM (active) and 13.7 µM (active), respectively. For the same molecule, in test [10], the molecule was called inactive.

For the molecule `CC(C)(O)c1ccc(CNC(=O)c2cccnc2Oc2ccc3nonc3c2)cc1`, the outcome in test [8], in test [9] and in [10] was inactive.

In the case of `CCCCCCCC[Si](OCC)(OCC)OCC`, the outcome in test [9] and in test [10] was inactive. In addition, the concentration at half-maximal activity (AC50) in [10] is 89.3 µM (active).

Regarding `Cc1ccc(C(C)C)cc1`, the call in [8], in test [9], in test [10] and in test [11] was inactive.

As for `CCCCCCCCCCCC[N+](C)(C)C`, the AC50 in test [9] is 9.45 µM (active); in [10] it was 50 µM (active).

Consider `CCN(Cc1cccnc1)C(=O)c1cccc(Cl)c1[C@]1(C)C(=O)N(Cc2ccc(OC)cc2OC)c2ccc(Cl)cc21`, for which the AC50 in [8] is 23.8 µM (active); in [9], 20.7 µM (active); in [11] it was 32 µM (active). The call in [10] and in test [12] was inactive.

Consider `Oc1ccc2ccccc2c1`, for which the molecule was classed as inactive in [9], in test [12] and in [11].

In the case of `O=c1ccc2ccccc2o1`, the result in test [8], in [9] and in test [10] was inactive.

As to `Cc1cc(F)ccc1-c1cc(N2CC[C@@H](O)[C@H]2CO)ncc1N(C)C(=O)C(C)(C)c1cc(C(F)(F)F)cc(C(F)(F)F)c1`, the results for the AC50 in test [8], in test [9] and in test [11] were 8.51 µM (active), 10.1 µM (active) and 6.76 µM (active), respectively.

Consider `CCCC(=O)OCCC(C)C`, for which the result in [8] and in [10] was inactive.

Turning to `CC[C@@H]1C[C@H](N(Cc2cc(C(F)(F)F)cc(C(F)(F)F)c2)C(C)=O)c2cc(C(F)(F)F)ccc2N1C(=O)OC(C)C`, the call in test [8] and in [9] was inactive. Moreover, in [10], the AC50 was 3.79 µM (active).

Take `CC(O)CC(C)(C)O` (stereo unspecified): the outcome in test [9] was inactive.

In the case of `CCCCCCCCCC(=O)O`, the result in [8], in [9], in test [10] and in test [11] was inactive.

Take `CN1C(=O)CC[C@H]1c1cccnc1`: the molecule was called inactive in [8], in test [9] and in [10].

Regarding `O=C(O)c1ccccc1C(=O)OCc1ccccc1`, the result in test [9], in [10], in test [12] and in test [11] was inactive.

Consider `COCC(C)OCC(C)OCC(C)O` (stereo unspecified), for which the molecule was classed as inactive in test [9], in [10], in test [12] and in test [11].

Regarding `O=C(OCCCCCCOC(=O)c1ccccc1)c1ccccc1`, the AC50 is 74 µM (active) in test [8] and 71.5 µM (active) in test [9]. Also, the molecule was called inactive in test [10].

Take `Cc1cn([C@H]2C[C@H](N=[N+]=[N-])[C@@H](CO)O2)c(=O)[nH]c1=O`: the molecule was classed as inactive in test [9] and in [10].

Take `O=CCCCC=O`: the values for the AC50 in [8], in [9] and in test [10] were 35.2 µM (active), 23.3 µM (active) and 40 µM (active), respectively.

Take `Cc1occc1C(=O)Nc1ccc(C(=O)N2CCC(F)(F)/C(=C\C(=O)N3CCC(N4CCCCC4)CC3)c3ccccc32)cc1`: the AC50 was 31.2 µM (active) in test [8], 41.1 µM (active) in test [9] and 42.3 µM (active) in test [11]. Moreover, the call in [12] was inactive.

In the case of `NC(=O)c1nc(-c2cccc(-c3cc(F)ccc3OCC(F)(F)C(F)(F)F)c2)n[nH]1`, the AC50 in test [8] is 24.6 µM (active); in [9], 19.3 µM (active); in test [10] it was 94 µM (active); in test [11] it was 18.4 µM (active). In addition, the outcome in test [12] was inactive.

Regarding `CCCCOC(=O)c1ccc(O)cc1`, the AC50 in test [8] is 69.5 µM (active); in [9] it was 56.7 µM (active); in test [11], 67.9 µM (active).

As to `COc1cccc([C@H](O)C2CCN(CCc3ccc(F)cc3)CC2)c1OC`, the figures for the AC50 in test [8] and in [9] were 50 µM (active) and 35.7 µM (active), respectively. Also, the molecule was called inactive in test [10].

Take `c1ccc2n[nH]nc2c1`: the call in test [8], in test [9] and in [10] was inactive.

Turning to `Cc1cc2c(cc1C(F)(F)F)N(C(=O)Nc1ccc(Oc3cccnc3C)nc1)CC2`, the figures for the AC50 in test [8], in [9] and in test [10] were 17.1 µM (active), 15.1 µM (active) and 15.6 µM (active), respectively.

Take `CCCCCCCCN(C)CCCCCCCC`: the molecule was classed as inactive in test [9], in test [10], in [12] and in [11].

Take `Clc1cc(Cl)c2c(c1)N=C1CCCCCN1C2`: the outcome in [8], in [9] and in test [10] was inactive.

`OCCO`: the molecule was classed as inactive in [8], in test [9], in [10] and in [11].

For `CCO[Si](CCCNC(N)=O)(OCC)OCC`, the result in test [8], in test [9] and in test [10] was inactive.

As to `c1ccc2ccccc2c1`, the outcome in [9] and in test [10] was inactive.

As for `CCN(CC)C(=O)c1cc(S(=O)(=O)Cc2ccccc2)c(N2CCC(c3ccccc3)CC2)cc1N(CC)CCN(C)C`, the AC50 in test [10] was 4.19 µM (active).

For `CC[C@H](NC(=O)c1cc(F)ccc1NS(=O)(=O)c1cccc2cccnc12)c1ccccc1`, the AC50 in [8] is 57.2 µM (active). Further, in test [10], the outcome was inactive.

For the molecule `O=C=NCCCCCCN=C=O`, the outcome in [10] was inactive.

As for `O=C(O)Cn1c(=O)n(Cc2ccc(Br)cc2F)c(=O)c2ccc(Cl)cc21`, the molecule was classed as inactive in [8], in [9], in test [10] and in test [11].

On to `CN(C)C(=O)C1(N2CCCCC2)CCN(CC[C@@]2(c3ccc(Cl)c(Cl)c3)CN(C(=O)c3ccccc3)CCO2)CC1`, for which the AC50 in test [8] is 10.5 µM (active); in test [9], 11.5 µM (active); in [10], 10.3 µM (active); in test [11], 13.6 µM (active).

Take `CC1(C)NC(=O)N(c2ccc([N+](=O)[O-])c(C(F)(F)F)c2)C1=O`: the AC50 in [9] is 68.9 µM (active). The molecule was called inactive in test [10].

For the molecule `O=c1[nH]sc2ccccc12`, the AC50 in [8] is 14.1 µM (active); in test [9], 7.87 µM (active); in test [10], 14.9 µM (active).
